Source: PubChem
Many of the other results were omitted from the sample, so hits are more common in it than they were.
Pf apPOL block = Pf-apPOL DNA polymerase inhibition. Recombinant Pf-apPOL, molecular beacon fluorescence, 1.5 h. 210,000 tested, 0.25% active. AID 1794808. inhibition, % at 10 µM
mHTT CaM bind = disrupts binding of mutant huntingtin to calmodulin | P42858 | AlphaScreen His-mHTT/GST-CaM binding, luminescence | inhibition, % at 15 µM | 190,000 tested, 3.6% active;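 further: 0% = both proteins with DMSO and 100% = one protein alone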
* marks the source's active call; other numbers are inactive results; i = inactive; nt = no result shown. No stated cut-off is given here; in the data, active means inhibition above about 50%; inactive means the rest.

SMILES	Pf apPOL block	mHTT CaM bind
CCCN(CCC)c1c([N+](=O)[O-])cc([N+](=O)[O-])c2cccnc12	-1.9	80.0*
COc1cc(OC)c(CNc2cccc(F)c2)cc1Br	5.9	-28.8
CC(=O)CC1c2cc(F)ccc2C=C(c2ccsc2)N1c1ccc(C#Cc2cncn2C)cc1 (stereo not drawn)	0.0	74.8*
CCOc1ccccc1CN1CCc2nc(N3CCN(c4ccccc4F)CC3)ncc2C1	3.9	65.9*
COC(=O)c1cccc(C(=O)N2CCN(c3cc(Cl)ccc3C)CC2)n1	-1.6	96.8*
CC(=O)Nc1ccc(C(=O)N2CCCC(c3nc(-c4ccc(NC(C)=O)cc4)no3)C2)cc1 (stereo not drawn)	-1.0	-5.1
CCN(Cc1ccccc1)Cc1ccccc1[N+](=O)[O-]	-7.5	-21.8
Cc1ccc(NC(=O)c2cc(S(=O)(=O)NC3CCCCC3)ccc2F)cc1Cl	-7.8	5.0
CCCn1cc2c3c(cccc31)CN(C(=O)Nc1ccc(OC)cc1)CC2	0.2	12.5
COc1ccc(CN(CCC2(c3ccccc3)CCOC(C)(C)C2)C(C)=O)cc1OC (stereo not drawn)	1.0	67.5*
CCC1CN(C(=O)Nc2ccc(OC)cc2)c2ccccc2O1 (stereo not drawn)	2.5	1.1
CCOC(=O)N1CCN(C(c2ccc(SC)cc2)c2c(O)cc(C)n(CC)c2=O)CC1 (stereo not drawn)	10.9	69.2*
Clc1ccccc1CSc1nc(NCc2ccco2)c2ccccc2n1	-3.6	19.0
COc1ccc2c(c1)NC1(CCN(C(=O)COc3ccc(F)cc3)CC1)c1cccn1-2	1.4	96.0*
COc1ccc(C(=O)N2CCCC2c2ccc(Cl)cc2)cc1OC (stereo not drawn)	-3.0	16.4
O=C(Cc1nc(-c2ccccn2)n[nH]1)NC1CC1	-11.5	99.7*
CCOc1ccccc1Nc1cc(C)nc2c(C)cccc12	-2.0	-8.5
CC(C)(C)N=C1Nc2ccccc2NC12CCCN(C(=O)c1cccc(F)c1)C2 (stereo not drawn)	4.3	14.5
CC(C)CC(C(=O)N1CCOCC1)N1C(=O)C2C3c4ccccc4C(c4ccccc43)C2C1=O (stereo not drawn)	-9.8	54.8*
CC1(C)C2CCC1(C)C(OCC(O)CN1CCN(Cc3ccccc3)CC1)C2 (stereo not drawn)	-4.3	23.7
O=C(c1csc(-c2ccncc2)n1)N1CCN(c2cccc(C(F)(F)F)c2)CC1	1.9	63.0*
CCn1c(N2CCC(C(=O)Nc3ccc(F)cc3)CC2)cc(=O)n(C)c1=O	-5.8	27.5
CC(C)c1c(C2CCN(C(=O)c3ccc4c(c3)OCO4)CC2)noc1N	-5.0	5.0
CCN(CC)c1nc2cc(C(=O)OC)ccc2c(=O)n1-c1cccc(F)c1	-0.7	-25.3
COc1ccc(NC(=O)N2CC3CCCN3c3ccccc32)cc1 (stereo not drawn)	1.1	62.3*
SMILES	Pf apPOL block	mHTT CaM bind
COc1ccc(CNC(=O)C2CN(S(=O)(=O)c3cccnc3)CC23CCCCC3)cc1 (stereo not drawn)	-3.1	3.4
CCCS(=O)(=O)NCCc1csc(-c2ccc(OC)c(OC)c2)n1	-16.0	3.1
O=C(c1cccnc1)N1CCN(c2ccc([N+](=O)[O-])cc2)CC1	0.4	-1.1
O=c1c(-c2ccccc2)coc2cc(OCc3cc(Cl)cc4c3OCOC4)ccc12	-5.3	-6.5
Cc1cc(Cl)ccc1NC(=S)N(c1cccc(Cl)c1)c1nc2ccccc2s1	-5.6	nt
COc1ccc(CCN2COc3ccc4c5c(oc4c3C2)C(=O)c2ccccc2C5=O)cc1OC	-3.3	43.5
O=C(CSc1nc2ccccc2[nH]1)c1ccc(Cl)c(Cl)c1	-4.4	51.1*
O=C(c1cccc(F)c1)c1coc2ccc(Cl)cc2c1=O	-11.3	26.1
COc1ccc(CN2CCC(C(=O)NCc3ccccc3Cl)CC2)c(OC)c1	-4.6	-0.9
Cc1ccc(NC(NC(=O)Nc2ccccc2)C(Cl)(Cl)Cl)cc1 (stereo not drawn)	-0.8	85.0*
CC1=NN(c2ccccc2)C(=O)/C1=C/c1ccc(N(C)C)c(Br)c1	3.0	65.0*
C[C@@]12CCC=C[C@H]1[C@H](c1ccc3ccccc3c1)N(Cc1ccccc1)C2=O	-2.1	82.1*
COc1ccccc1C(=O)Nc1ccc(N2CCCC2)cc1	0.1	61.0*
Cc1ccc(C(=O)N2CCC(CCNS(=O)(=O)c3cccc(C)c3)CC2)cc1	1.1	44.4
CCN(CC)CCC(c1ccc(N(C)C)cc1)c1c(OC)cc(OC)c2c1OC(=O)CC2c1ccc(N(C)C)cc1 (stereo not drawn)	0.4	100.6*
Cc1ccc(C)c(CNC(=O)c2cn3c(n2)CN(CC(C)C)CC3)c1	0.1	20.0
COc1ccccc1N(CC(O)COc1ccc(C)cc1)S(=O)(=O)c1ccccc1 (stereo not drawn)	-0.3	52.3*
Cc1cc(NC(=O)CSc2nc3ccccc3s2)no1	-0.1	-24.3
COc1ccccc1C(=O)N1CCN(c2nc(CN3CCCCC3)cs2)CC1	-5.4	0.8
O=C(CSc1cccs1)Nc1nccs1	nt	-1.4
O=C(C=Cc1ccco1)c1ccc2c(c1)OCO2	25.3	24.6
CCS(=O)(=O)N1CCC2(CC1)OCCN2S(=O)(=O)c1cccs1	-0.9	-14.5
CCc1ccc(N(CC(=O)Nc2ccc(F)cc2)S(C)(=O)=O)cc1	-3.5	-1.8
COCCCNC(=O)c1cccc(C2CCCN(C(=O)NC(C)C)C2)c1 (stereo not drawn)	-4.3	-5.6
O=C(c1ccccc1Cl)c1coc2ccc(Cl)cc2c1=O	0.8	98.3*
SMILES	Pf apPOL block	mHTT CaM bind
COc1cc(/C=C/C(=O)Nc2ccc3nc(N4CCN(C)CC4)cc(C)c3c2)cc(OC)c1OC	-3.9	21.0
COc1ccccc1NC(=O)C1=C(C)Nc2nc3ccccc3n2C1c1ccc(Cl)cc1 (stereo not drawn)	-0.5	51.0*
O=C(O)C1C2CC3C1C(=O)Oc1ccccc1C1c4sc(=O)[nH]c4SC2C13 (stereo not drawn)	1.6	-3.0
O=C(Nc1ccc([N+](=O)[O-])cc1)c1cccc2c1C(=O)c1ccccc1-2	-5.0	1.0
O=C(Cc1ccc(Cl)cc1)NCc1cccnc1	9.8	-1.8
O=C(CN(c1cccc(C(F)(F)F)c1)S(=O)(=O)c1ccccc1)Nc1cccc(Cl)c1	22.3	86.0*
N#CSCCCOc1ccc(Cl)cc1	-6.8	-53.0
Cc1ccc(-n2ncc3c(SCC(=O)Nc4ccc5c(c4)OCCO5)ncnc32)c(C)c1	-4.5	10.4
CCOc1ccc(C2CC(c3cccc(OC)c3)n3nc(N)nc3N2)cc1 (stereo not drawn)	-4.8	16.1
Cc1ccccc1C(=O)Nc1cccc(NC(=O)c2sc3ccccc3c2Cl)c1	-7.5	-0.4
CSc1cccc2sc(N(CC3CCCO3)C(=O)c3ccc4c(c3)OCCO4)nc12 (stereo not drawn)	-0.9	2.0
Cc1ccsc1C=Cc1ccnc(Sc2ncccc2[N+](=O)[O-])n1	-0.1	nt
CCN1c2ccccc2C(=O)NC12CCN(C(=O)NCCc1ccccc1)CC2	-2.0	-1.6
